For test [1], the target named is Nuclear receptor subfamily 1 group I member 2 (Homo sapiens) (UniProt O75469). Nature of the test: Human pregnane X receptor (PXR) small molecule agonists, qHTS assay (AID 1346982). Further: nearly all actives have a fitted effect of over 35% in size. Further: potency means the concentration at half of the fitted maximal effect. The method in brief: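 Agonist mode qHTS: PXR-Luc HepG2 cells plated 5 hr before DMSO-dissolved compounds were pinned in, cultured 24 hr at 37 C, 5% CO2; ONE-Glo luminescence readout.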
Nuclear receptor subfamily 1 group I member 2 (Homo sapiens), sequence (O75469 whole entry, looked up): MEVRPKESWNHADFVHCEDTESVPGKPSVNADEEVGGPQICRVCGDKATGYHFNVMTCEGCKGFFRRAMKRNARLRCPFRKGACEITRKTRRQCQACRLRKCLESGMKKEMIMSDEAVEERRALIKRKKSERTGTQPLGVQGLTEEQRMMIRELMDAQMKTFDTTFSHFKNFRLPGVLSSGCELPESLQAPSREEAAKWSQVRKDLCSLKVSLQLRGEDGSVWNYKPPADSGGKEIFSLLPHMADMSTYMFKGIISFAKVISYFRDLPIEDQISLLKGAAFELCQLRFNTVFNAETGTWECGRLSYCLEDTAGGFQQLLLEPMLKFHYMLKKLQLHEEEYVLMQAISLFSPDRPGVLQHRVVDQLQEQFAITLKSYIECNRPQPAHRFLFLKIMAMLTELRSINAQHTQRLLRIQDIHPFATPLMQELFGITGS
A general note: In qHTS, concentration-response curves come from the screen itself.

The target in test [2] is Cytochrome P450 2D6 (Homo sapiens) (UniProt P10635). The test is described as follows: Cytochrome P450 Family 2 Subfamily D Member 6 (CYP2D6) small molecule antagonists: luciferase reporter qHTS assay (AID 1671196). Further: nearly all actives have a fitted effect of over 50% in size. Further: potency means the concentration at half of the fitted maximal effect. An outline of the steps: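 P450-Glo format: CYP2D6 converts a proluciferin substrate to luciferin in an NADPH-driven reaction lasting 1 h at room temperature. Light output, proportional to CYP2D6 activity, reflects interference by test chemicals.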
Cytochrome P450 2D6 (Homo sapiens), sequence (P10635 whole entry, looked up): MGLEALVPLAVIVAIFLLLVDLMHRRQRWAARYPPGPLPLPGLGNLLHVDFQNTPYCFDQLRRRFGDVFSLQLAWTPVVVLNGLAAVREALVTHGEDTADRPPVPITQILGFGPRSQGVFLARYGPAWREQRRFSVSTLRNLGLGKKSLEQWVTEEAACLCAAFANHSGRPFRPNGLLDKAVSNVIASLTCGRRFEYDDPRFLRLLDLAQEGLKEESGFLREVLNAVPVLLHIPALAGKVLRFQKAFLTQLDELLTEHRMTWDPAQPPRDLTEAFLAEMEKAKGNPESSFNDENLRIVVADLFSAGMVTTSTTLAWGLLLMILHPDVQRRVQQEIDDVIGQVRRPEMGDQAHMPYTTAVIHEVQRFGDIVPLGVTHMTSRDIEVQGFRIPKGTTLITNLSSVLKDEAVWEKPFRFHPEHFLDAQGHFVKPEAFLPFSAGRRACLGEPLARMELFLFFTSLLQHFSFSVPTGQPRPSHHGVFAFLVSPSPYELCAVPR
On the technique in general: Reporter assays use an easily measured gene product as a stand-in for the process of interest.

Test [3] has as its target Cytochrome P450 2C19 (Homo sapiens) (UniProt P33261). Nature of the test: Cytochrome P450 Family 2 Subfamily C Member 19 (CYP2C19) small molecule antagonists: luciferase reporter qHTS assay (AID 1671197). Further: nearly all actives have a fitted effect of over 65% in size. Further: potency means the concentration at half of the fitted maximal effect. The method in brief: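 Luminescent readout of CYP2C19 activity: luciferin product detected 20 min after adding detection reagent. Before that, compound and enzyme-substrate mix preincubated 10 min at room temperature; NADPH-regenerating system started a 1 h, 37C reaction. Ketoconazole as positive control.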

Test [4] has as its target Cytochrome P450 2C9 (Homo sapiens) (UniProt P11712). Nature of the test: Cytochrome P450 Family 2 Subfamily C Member 9 (CYP2C9) small molecule antagonists: luciferase reporter qHTS assay (AID 1671198). Further: nearly all actives have a fitted effect of over 50% in size. Further: potency means the concentration at half of the fitted maximal effect. The method in brief: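 CYP2C9 activity was measured with a P450-Glo proluciferin substrate. Enzyme–substrate mix was held with compound for 10 min at room temperature, then NADPH regeneration solution was added for 1 h at 37C. Luciferin product was read as luminescence.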

The target in test [5] is Voltage-gated inwardly rectifying potassium channel KCNH2 (Homo sapiens) (UniProt Q12809). Nature of the test: Human Ether-a-go-go-Related Gene (hERG) channel small molecule antagonists: fluorescence cell-based qHTS assay (AID 1671200).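 Further: hERG-expressing U2OS cells given a thallium stimulus after FluxOR II dye loading; series mostly up to about 77 µM; nearly all actives have a fitted effect of over 50% in size.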 An outline of the steps: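 First, 1000 cells per well are seeded and cultured overnight at 37 C. Next, FluxOR II dye is loaded for 1 h at room temperature, protected from light. After 10 more minutes, stimulus is added and fluorescence is read.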
Voltage-gated inwardly rectifying potassium channel KCNH2 (Homo sapiens), sequence (Q12809 whole entry, looked up): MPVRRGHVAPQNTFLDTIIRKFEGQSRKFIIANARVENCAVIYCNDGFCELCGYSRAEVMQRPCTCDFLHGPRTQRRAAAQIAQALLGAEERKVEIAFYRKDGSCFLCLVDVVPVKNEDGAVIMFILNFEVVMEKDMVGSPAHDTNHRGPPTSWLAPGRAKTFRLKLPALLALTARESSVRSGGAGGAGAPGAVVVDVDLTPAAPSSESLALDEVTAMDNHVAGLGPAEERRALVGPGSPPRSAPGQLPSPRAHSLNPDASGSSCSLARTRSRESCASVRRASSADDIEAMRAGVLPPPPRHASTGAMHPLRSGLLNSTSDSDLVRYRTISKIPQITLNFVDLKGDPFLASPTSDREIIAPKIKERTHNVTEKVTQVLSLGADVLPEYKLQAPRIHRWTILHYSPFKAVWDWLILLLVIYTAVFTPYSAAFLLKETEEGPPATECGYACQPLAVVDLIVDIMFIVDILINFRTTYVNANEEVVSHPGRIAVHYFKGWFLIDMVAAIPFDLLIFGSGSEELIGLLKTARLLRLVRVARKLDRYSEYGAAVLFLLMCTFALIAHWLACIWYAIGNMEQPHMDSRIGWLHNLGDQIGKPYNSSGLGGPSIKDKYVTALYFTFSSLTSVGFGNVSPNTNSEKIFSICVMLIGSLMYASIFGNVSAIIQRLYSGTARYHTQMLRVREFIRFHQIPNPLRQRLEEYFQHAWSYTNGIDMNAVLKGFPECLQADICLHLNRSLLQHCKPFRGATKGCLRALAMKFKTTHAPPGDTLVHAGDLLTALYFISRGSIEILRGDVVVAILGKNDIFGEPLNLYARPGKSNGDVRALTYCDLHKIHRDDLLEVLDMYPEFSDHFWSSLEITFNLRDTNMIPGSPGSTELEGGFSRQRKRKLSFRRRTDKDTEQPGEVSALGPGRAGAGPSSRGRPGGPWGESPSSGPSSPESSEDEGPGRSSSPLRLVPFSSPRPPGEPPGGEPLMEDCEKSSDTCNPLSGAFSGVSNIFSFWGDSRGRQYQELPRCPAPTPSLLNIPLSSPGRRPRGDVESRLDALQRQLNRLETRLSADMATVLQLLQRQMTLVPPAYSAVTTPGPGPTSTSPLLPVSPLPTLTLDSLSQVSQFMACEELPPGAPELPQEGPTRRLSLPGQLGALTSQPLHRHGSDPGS
(hERG is a cardiac potassium channel; its block is linked to QT prolongation.)

For test [6], the target named is Cytochrome P450 3A4 (Homo sapiens) (UniProt P08684). Nature of the test: Cytochrome P450 Family 3 Subfamily A Member 4 (CYP3A4) small molecule antagonists: luciferase reporter qHTS assay (AID 1671201). Further: nearly all actives have a fitted effect of over 50% in size. Further: potency means the concentration at half of the fitted maximal effect. An outline of the steps: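 Enzyme and proluciferin substrate are mixed with test chemicals for 10 min, then NADPH regeneration system drives turnover for 1 h at room temperature. A detection reagent halts the reaction; luminescence after 20 min gives relative activity.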
Cytochrome P450 3A4 (Homo sapiens), sequence (P08684 whole entry, looked up): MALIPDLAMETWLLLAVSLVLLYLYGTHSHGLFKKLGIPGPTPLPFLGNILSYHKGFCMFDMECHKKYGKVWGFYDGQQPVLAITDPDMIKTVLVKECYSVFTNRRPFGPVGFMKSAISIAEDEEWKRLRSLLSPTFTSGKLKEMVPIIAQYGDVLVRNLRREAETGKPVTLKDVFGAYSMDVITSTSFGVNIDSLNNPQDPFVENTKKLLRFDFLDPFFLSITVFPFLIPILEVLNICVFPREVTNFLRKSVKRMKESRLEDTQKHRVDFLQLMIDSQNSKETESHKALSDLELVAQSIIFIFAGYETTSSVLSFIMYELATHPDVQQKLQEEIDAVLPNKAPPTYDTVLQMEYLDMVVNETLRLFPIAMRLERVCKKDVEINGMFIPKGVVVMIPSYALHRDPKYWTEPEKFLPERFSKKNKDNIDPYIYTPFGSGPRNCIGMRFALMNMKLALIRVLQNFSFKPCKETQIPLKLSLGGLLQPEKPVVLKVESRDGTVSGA

Test [7] addresses Cytochrome P450 1A2 (Homo sapiens) (UniProt P05177). The test is described as follows: Cytochrome P450 Family 1 Subfamily A Member 2 (CYP1A2) small molecule antagonists: luciferase reporter qHTS assay (AID 1671199). Further: nearly all actives have a fitted effect of over 50% in size. Further: potency means the concentration at half of the fitted maximal effect. An outline of the steps: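 Inhibition of CYP1A2 conversion of proluciferin to luciferin, detected by luminescence. Reaction run 1 h at room temperature with NADPH regeneration after brief compound preincubation.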

The results in this text go back to PubChem BioAssay (Tox21).

Structures are written as SMILES. Results filed as inconclusive are left out. Values without a mark were called inactive. The source made the active and inactive calls. The call rests on the fitted dose curve; in most records, active means well fitted curve in the direction sought with a large enough effect in the repeat runs; inconclusive means weak or mixed curves; inactive means no such curve, though single readings can be large; an effect the other way counts as inactive or inconclusive.

Cytochrome P450 1A2 (Homo sapiens), sequence (P05177 whole entry, looked up): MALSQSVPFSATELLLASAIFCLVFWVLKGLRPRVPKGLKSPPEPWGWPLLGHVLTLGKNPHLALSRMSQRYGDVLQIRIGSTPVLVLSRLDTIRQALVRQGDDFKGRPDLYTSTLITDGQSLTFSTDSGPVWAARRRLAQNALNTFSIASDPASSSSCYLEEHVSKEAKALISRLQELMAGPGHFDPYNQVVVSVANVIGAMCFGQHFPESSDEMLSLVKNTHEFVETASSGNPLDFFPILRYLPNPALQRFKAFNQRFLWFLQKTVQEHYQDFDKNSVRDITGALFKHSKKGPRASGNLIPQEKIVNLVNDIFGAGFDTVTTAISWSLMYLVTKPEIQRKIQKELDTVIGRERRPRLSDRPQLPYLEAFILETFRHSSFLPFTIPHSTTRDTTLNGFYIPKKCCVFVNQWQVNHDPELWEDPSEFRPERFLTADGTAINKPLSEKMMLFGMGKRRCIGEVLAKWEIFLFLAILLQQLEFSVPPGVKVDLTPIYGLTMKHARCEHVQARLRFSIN
Cytochrome P450 2C9 (Homo sapiens), sequence (P11712 whole entry, looked up): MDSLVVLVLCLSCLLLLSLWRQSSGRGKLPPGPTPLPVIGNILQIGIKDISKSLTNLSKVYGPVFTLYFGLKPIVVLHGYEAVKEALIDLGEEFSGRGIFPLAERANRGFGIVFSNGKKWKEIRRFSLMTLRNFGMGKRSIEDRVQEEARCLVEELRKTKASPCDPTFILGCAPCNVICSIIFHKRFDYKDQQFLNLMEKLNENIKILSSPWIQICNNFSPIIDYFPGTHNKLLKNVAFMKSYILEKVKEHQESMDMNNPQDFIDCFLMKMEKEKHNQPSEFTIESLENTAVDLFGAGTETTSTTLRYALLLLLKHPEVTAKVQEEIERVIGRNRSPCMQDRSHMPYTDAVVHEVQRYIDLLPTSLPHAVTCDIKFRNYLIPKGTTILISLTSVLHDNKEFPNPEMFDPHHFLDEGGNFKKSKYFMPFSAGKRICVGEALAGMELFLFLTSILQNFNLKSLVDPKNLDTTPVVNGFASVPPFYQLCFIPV
Cytochrome P450 2C19 (Homo sapiens), sequence (P33261 whole entry, looked up): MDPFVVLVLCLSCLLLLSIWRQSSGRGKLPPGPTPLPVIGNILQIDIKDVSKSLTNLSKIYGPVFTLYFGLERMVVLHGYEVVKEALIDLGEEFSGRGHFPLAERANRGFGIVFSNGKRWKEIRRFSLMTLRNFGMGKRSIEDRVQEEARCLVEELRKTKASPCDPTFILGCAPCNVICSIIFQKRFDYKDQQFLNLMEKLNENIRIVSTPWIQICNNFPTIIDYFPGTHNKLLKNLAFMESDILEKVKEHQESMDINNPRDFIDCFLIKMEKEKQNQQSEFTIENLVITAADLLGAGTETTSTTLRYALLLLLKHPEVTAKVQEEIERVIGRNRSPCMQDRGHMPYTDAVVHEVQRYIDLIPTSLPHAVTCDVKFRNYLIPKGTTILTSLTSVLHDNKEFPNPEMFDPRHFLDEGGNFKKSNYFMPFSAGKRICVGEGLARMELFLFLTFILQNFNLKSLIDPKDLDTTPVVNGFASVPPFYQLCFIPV

With `Fc1ccccc1`, the Potency entry in test [1], in test [2], in test [3], in test [4], in test [5] and in test [6] was “inactive” in each case.
For `COc1cc(/C=C/C(N)=O)cc(OC)c1OC`, the Potency result in test [1], in test [2], in test [3], in test [4] and in test [6] was “inactive” throughout. The Potency in test [7] is 21.9 µM (active).
`CCO`: the Potency result in test [1], in test [2], in test [3], in test [4], in test [5] and in test [6] was “inactive” in each case.
As to `COC(=O)c1cc(Cl)cc(Cl)c1`, the Potency result in test [1], in test [2], in test [3], in test [4], in test [5] and in test [6] was “inactive” in each case.
As for `O=C[O][Al]([O]C=O)[O]C=O`, the Potency result in test [1], in test [2], in test [3], in test [4], in test [7] and in test [5] was “inactive” in each case. In test [6], the Potency entry was “inactive”.
Turning to `N#Cc1cscn1`, the Potency entry in test [1], in test [2], in test [3], in test [4], in test [5] and in test [6] was “inactive” throughout.
For the molecule `COC(C)(OC)OC`, the Potency result in test [1], in test [2], in test [3], in test [4], in test [5] and in test [6] was “inactive” throughout.
With `CC(C)C1OCCN1CCOC(=O)NCCCCCCNC(=O)OCCN1CCOC1C(C)C` (stereo not drawn), the Potency in test [1] was 34.4 µM (active); in test [2], 63.3 µM (active); in test [3] it was 35.6 µM (active); in test [6] it was 10 µM (active). Besides, the Potency result in test [4], in test [7] and in test [5] was “inactive” throughout.
For `C/C(CC(C)C)=N\O`, the Potency result in test [1], in test [2], in test [3], in test [4], in test [7] and in test [6] was “inactive” each time.
Turning to `CSc1cnccn1`, the Potency result in test [1], in test [2], in test [3], in test [4], in test [7] and in test [6] was “inactive” throughout.
In the case of `CC(S)C(C)S` (stereo not drawn), the Potency entry in test [1], in test [2], in test [3], in test [4], in test [5] and in test [6] was “inactive” each time.
As for `CC(=O)c1cc(C)oc1C`, the Potency entry in test [1], in test [2], in test [4], in test [7] and in test [6] was “inactive” each time. The Potency in test [3] was 32.9 µM (active).
In the case of `CCCCCCC1(C)CCC(=O)O1` (stereo not drawn), the Potency entry in test [1], in test [2], in test [3], in test [4], in test [5] and in test [6] was “inactive” each time.
As for `OCCN1CCOCC1`, the Potency entry in test [1], in test [2], in test [3], in test [4], in test [7] and in test [6] was “inactive” each time.
Regarding `CCC(C(=O)OCCN1CCOC(c2ccccc2)C1C)c1ccccc1` (stereo not drawn), the Potency is 33.5 µM (active) in test [1], 5.49 µM (active) in test [2], 1.38 µM (active) in test [3] and 4.9 µM (active) in test [4]. The Potency result in test [5] was “inactive”.
Turning to `CC(C)(CO)C(O)C(=O)NCCCO` (stereo not drawn), the Potency entry in test [1], in test [2], in test [3], in test [4], in test [5] and in test [6] was “inactive” throughout.
In the case of `CN(C)C(C)(C)CO`, the Potency result in test [1], in test [2], in test [3], in test [4], in test [5] and in test [6] was “inactive” in each case.
Consider `CC(=O)CCC1=C(C)CCCC1(C)C`, for which the Potency entry in test [1], in test [2] and in test [5] was “inactive” throughout. Besides, the Potency is 35.6 µM (active) in test [3], 31.7 µM (active) in test [4] and 10 µM (active) in test [6].
`CC(=O)OCC(=O)Nc1cc(C#N)cc(NC(=O)COC(C)=O)c1Cl`: the Potency result in test [1], in test [2], in test [3], in test [4], in test [7] and in test [6] was “inactive” in each case.
Take `CCCCOCC(C)O` (stereo not drawn): the Potency result in test [1], in test [2], in test [3], in test [4], in test [5] and in test [6] was “inactive” throughout.
As for `O=C(CCCCC(=O)Nc1c(I)cc(I)c(C(=O)O)c1I)Nc1c(I)cc(I)c(C(=O)O)c1I`, the Potency entry in test [1], in test [2], in test [3], in test [4], in test [7] and in test [6] was “inactive” each time.
For the molecule `Cc1ccc(C(=O)O)cc1[N+](=O)[O-]`, the Potency entry in test [1], in test [2], in test [3], in test [4], in test [5] and in test [6] was “inactive” in each case.
